Consider seven molecules from PubChem BioAssay (NCI).

Several values for one entry are separate records, joined by “and”; a condition that tells them apart may be missing. Identical values can stand only once. About 83,000 compounds went through this panel and 20% of them were active in at least one assay; those are over-represented in the sample as a whole.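 Each cell line was grown in a 96-well plate and treated with one concentration of compound for 48 hours. Values below 10 were considered active.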 A number with no mark means an inactive call. Activity calls are given as the source filed them.

Experiment in all cases: NCI-60 one-dose screen, 48 h (100 = growth as untreated, 0 = no growth, -100 = all killed)
Holding throughout (details): 10 µM unless noted

Experiment [1] concerns NCI-H226 lung.
In experiment [2] the test system is NCI-H322M lung.
The test system of experiment [3] is HOP-62 NSCLC.
Experiment [4] has as its system NCI-H460 lung.
Experiment [5] concerns HOP-92 NSCLC.
Experiment [6] relates to NCI-H522 lung.
In experiment [7] the test system is A549/ATCC NSCLC.
The test system of experiment [8] is 786-0 renal.
The subject of experiment [9] is COLO 205 colon.
In experiment [10] the test system is DU-145 prostate.
Experiment [11] has as its system K-562 leukemia.
Experiment [12] deals with MALME-3M melanoma.
The test system of experiment [13] is MDA-MB-231 breast.
The test system of experiment [14] is RXF 393 renal.
The test system of experiment [15] is SF-268 CNS.
The test system of experiment [16] is SF-295 CNS.
Experiment [17] concerns SF-539 CNS.
The test system of experiment [18] is UACC-257 melanoma.
Experiment [19] has as its system M14 melanoma.

`COc1ccc(C(C#N)C(C)=O)cc1` (stereo not drawn): the growth is 99.9% in experiment [1]; 135% in experiment [2]; 98.8% in experiment [3]; 102% in experiment [4]; 111% in [5]; 82.5% in [6]. The growth in experiment [7] is 101%; in experiment [8], 107%; in [9], 106%; in experiment [10], 92.6%; in [11], 104%; in experiment [12], 108%. Further, the growth was 116% in experiment [13]; 111% in experiment [14]; 88.9% in experiment [15]; 107% in experiment [16]; 103% in experiment [17]; 93% in experiment [18].

As for `CN1CCC2(CC1)C(C#N)C(=O)NC(=O)C2C#N` (stereo not drawn), the growth was 96.1% in [1]; 106% in experiment [4]; 109% in experiment [5]; 95.9% in experiment [7]; 104% in experiment [8]; 109% in [9]. Further, the growth was 112% in experiment [10]; 94.5% in [11]; 107% in [12]; 101% in [13]; 104% in experiment [14]; 107% in experiment [15]. In addition, the growth in experiment [16] was 94.1%; in experiment [17], 94.9%; in experiment [18], 90.7%; in [19], 107%.

With `C=C[Se]CC(=O)/C=C/c1ccccc1`, the growth in experiment [1] was 98%; in experiment [2], 6% (active); in experiment [3], 13%; in [4] it was 12.8%; in experiment [5] it was 104%; in experiment [6] it was 89.2%. In addition, the growth is 32.3% in experiment [7]; 102% in [8]; 109% in experiment [9]; 87.5% in experiment [10]; 93.9% in experiment [11]; 97.5% in [12]. The growth was 94.3% in experiment [13]; 114% in experiment [14]; 94.8% in [15]; 3.93% (active) in experiment [16]; 95.2% in experiment [17]; 92.7% in experiment [18]. For the same molecule, the growth in [19] was 73.5%.

Turning to `O=S(OO)c1cc(Cl)c(O)c(Cl)c1` (stereo not drawn), the growth in experiment [1] was 109%; in experiment [2] it was 97.7%; in experiment [3], 105%; in experiment [4], 102%; in experiment [5] it was 92.1%; in experiment [7], 94.7%. In addition, the growth in experiment [8] is 97.1%; in experiment [9] it was 117%; in [10], 113%; in [11], 107%; in [12], 115%; in [13], 110%. For the same molecule, the growth in [14] is 106%; in [15], 103%; in experiment [16] it was 94.3%; in experiment [17], 95.7%; in [18], 99.6%; in experiment [19], 107%.

On to `Nc1ccc(P(=O)(O)O)cc1`, for which the growth was 102% and 100% in experiment [1]; 104% and 99.3% in experiment [2]; 113% and 103% in experiment [4]; 95.3% and 90.3% in experiment [5]; 111% and 88.8% in experiment [6]; 102% and 94.4% in [7]. For the same molecule, the growth in [8] was 113% and 91.2%; in [9], 111% and 105%; in experiment [10], 119% and 107%; in [11], 110% and 104%; in experiment [12], 101% and 95.7%; in experiment [13], 114% and 103%. The growth is 117% and 102% in experiment [14]; 113% and 107% in [15]; 99.5% and 93.4% in [16]; 88.6% and 100% in experiment [17]; 104% and 99.2% in experiment [18]; 121% and 100% in experiment [19].

Regarding `O=S(=O)(c1ccc(O)cc1)c1ccccc1O`, the growth in experiment [1] was 104%; in experiment [2] it was 111%; in [3], 101%; in experiment [4] it was 105%; in experiment [5] it was 100%; in [7], 112%. Also, the growth in [9] was 112%; in [10], 111%; in experiment [11], 98%; in experiment [12], 113%; in experiment [13] it was 98.9%; in experiment [14] it was 117%. The growth in experiment [15] is 97.3%; in [16], 112%; in experiment [17], 103%; in [18] it was 111%.

With `O=C(NC1=NCC[Se]1)c1ccccc1O`, the growth in experiment [1] was 62.9%; in [2], 49.4%; in [3], 39%; in experiment [4] it was 16.2%; in [5], 63.5%; in [7], 56.8%. Moreover, the growth is 94.7% in experiment [8]; 124% in [9]; 61.1% in [10]; 50.7% in experiment [11]; -22.9% (active) in [12]; 69.3% in [13]. Also, the growth in experiment [14] was 44%; in experiment [15], 43.3%; in [16] it was 95.4%; in [17] it was 52.9%; in experiment [18], 55.3%; in experiment [19], 42%.
